# PubChem BioAssay AID2098 (Broad Institute, 2009)
# In all, about 300,000 compounds went through this assay and about 2,300 (0.77%) were called active. The sample holds actives, similar compounds and a random draw of the others, so the mix is not that of the screen. Values without a mark were called inactive.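 Rule for the calls: active = more than half of replicate wells show activity change below -50%, luminescence cut by over half; inconclusive = some wells, but at most half, below -50%; inactive = no replicate well below -50%.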
# Assay: HSF1 inhibitors in luciferase reporter cells, primary screen, cell-based, NIH3T3, luminescence (AID 2098);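 note: luciferase reports HSF-1 transcriptional activity via heat shock element; 0% = median of DMSO wells and -100% = zero luminescence signal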
# Details: NIH3T3-HGL HSE-luciferase, MG132-induced, luminescence 8 h; active compounds read low; screened at 7.5 µM (by protocol)
row,Structure (SMILES),"activity change, negative = inhibition"
1,COC(=O)C1=CN(c2ccc(F)c(F)c2)C=C(C(=O)OC)C1c1ccc([N+](=O)[O-])cc1,-77.3% (active)
2,COc1ccc(C2=NOC(Cn3nc(C(=O)NCc4ccc5c(c4)OCO5)cc3-c3ccccc3)C2)cc1 (stereo not given),2.18%
3,O=C(NCC(=O)N1CCCC(C(F)(F)F)C1)c1ccccc1F (stereo not given),-2.16%
4,COc1ccc(C2=NN(c3nc4ccccc4s3)C(=O)C2)cc1,1.26%
5,COC(=O)c1cc(S(=O)(=O)Nc2ccc(C)c(F)c2)c[nH]1,5.93%
6,c1ccc(C[C@H]2CNCCN2CCC23CC4CC(CC(C4)C2)C3)cc1,0.124%
7,COc1cccc(CN(C)CC(=O)NCc2ccccc2Cl)c1OC,-1.39%
8,O=C(Nc1nnc(S(=O)(=O)N2CCCCCC2)s1)c1cccc(Br)c1,-56% (active)
9,O=C(O)CCn1c(Cc2ccccc2)nc2ccccc21,0.662%
10,CCOc1ccc(S(=O)(=O)NCCC(=O)N2CCCCCCC2)cc1,1.97%
11,Cc1ccn2c(=O)c(NC(=O)c3cccc4ccccc34)c(C)nc2c1,-1.23%
12,COc1ccc(C(=O)NC(=S)N2CCNC(=O)C2CC(=O)OC(C)C)cc1 (stereo not given),-54.5% (active)
13,COc1ccc(-c2ccc3nnc(SCC(=O)Nc4ccc(NC(C)=O)cc4)n3n2)cc1,-1.23%
14,Cc1ccc(C(=O)NN(CCC#N)C2=NS(=O)(=O)c3ccccc32)cc1,-53.5% (active)
15,C=CCN1C=C2C(=O)C(C)(OC(=O)CCc3ccccc3)C(=O)C=C2C=C1c1ccc(C#N)cc1 (stereo not given),-1.82%
16,COc1cccc(/C=C/C(=O)OCC(=O)N2CCCc3ccccc32)c1,0.601%
17,COC(=O)c1nc(NC(=O)c2ccc(C(C)(C)C)cc2)n[nH]1,-75.2% (active)
18,Cc1cccc(NC(=O)c2nc[nH]c2C(=O)NCC(=O)OCc2ccccc2)c1,-13.1%
19,C=C1CCN([C@@H](Cc2ccccc2)C(=O)N2CCOCC2)S(=O)(=O)c2ccccc21,-0.215%
20,CCCOc1ccc(Cl)cc1Nc1nc(NCCO)nc(N2CCCC2)n1,1.49%
21,CCN1CCN(C(=O)/C=C\C(=O)O)CC1,-4.12%
22,C=C(C)C(=O)O[C@H]1C/C(C)=C\C(=O)/C=C(\C)[C@H](O)[C@@H]2OC(=O)C(=C)[C@@H]21,-73.5% (active)
23,O=C(CN(c1cc(C(F)(F)F)ccc1Cl)S(=O)(=O)c1ccccc1)NCc1cccnc1,6.77%
24,CC(=O)c1c(C)[nH]c(C(=O)COC(=O)CCOc2ccc(C)cc2)c1C,5.07%
25,Cc1ccc(NC(=O)CC(=O)Nc2ccc(C)cc2)cc1,11.5%
